The text below walks through data of PubChem BioAssay (NCI).

Where “and” joins values, the source holds several entries; their conditions need not be identical. Equal values may be shown once. This is part of a sample that, as a whole, favours compounds with a hit. Of some 83,000 tested, about 20% had one in any assay.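 Method: cells in 96-well plates; compound added at one concentration; 48 h incubation; percent growth measured; values under 10 scored active.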 Unmarked numbers belong to inactive results. Calls of active or inactive are those of the source.

What all share (test): NCI-60 one-dose screen, 48 h (100 = growth as untreated, 0 = no growth, -100 = all killed)
Holding throughout (conditions): 10 µM unless noted

For experiment [1], the system named is HCT-15 colon.
Experiment [2] concerns HT29 colon.
Experiment [3] concerns SNB-75 CNS.
Experiment [4] has as its system SNB-19 CNS.
Experiment [5] deals with U251 CNS.
Experiment [6] relates to PC-3 prostate.
For experiment [7], the system named is SK-MEL-5 melanoma.
For experiment [8], the system named is UACC-62 melanoma.
The subject of experiment [9] is LOX IMVI melanoma.
Experiment [10] deals with SK-MEL-28 melanoma.

For `CC12CCC3C4CCC(=O)C=C4CCC3C1CC1CC(=O)OC12` (stereo not given), the growth in experiment [1] was 112%; in experiment [2], 90.9%; in experiment [3] it was 92.3%; in [4], 94.6%; in experiment [5] it was 97.1%; in experiment [6] it was 87.1%. For the same compound, the growth in [7] is 99.2%; in experiment [8] it was 97.2%; in [9] it was 90.7%; in experiment [10], 108%.

Consider `CCCCCCCCCCCCCCCC[n+]1ccccc1`, for which the growth is 17.1% and 15.2% in [1]; -68.2% (active) and -58.8% (active) in experiment [2]; -77.3% (active) and -40.5% (active) in experiment [3]; -88.4% (active) and -62.6% (active) in [4]; -90.4% (active) and -76.3% (active) in experiment [5]; -48.7% (active) and -80.9% (active) in experiment [6]. Also, the growth is -100% (active) and -94.8% (active) in [7]; -68% (active) and -46.2% (active) in experiment [8]; -72.9% (active) and -79.8% (active) in experiment [9]; -55% (active) and -30.7% (active) in [10].

Turning to `OCCN=Cc1c[nH]c2ccccc12`, the growth in experiment [1] is 105%; in [2], 102%; in experiment [3], 75%; in [4], 101%; in [5], 103%; in experiment [6], 90.5%. The growth is 103% in experiment [7], 90.9% in experiment [8], 95.2% in experiment [9] and 111% in experiment [10].

Consider `COc1ccn(C)c(=O)c1C#N`, for which the growth in experiment [1] is 101%; in [2], 78.8%; in experiment [3] it was 114%; in experiment [4], 109%; in experiment [5] it was 92%; in [6], 94.7%. The growth is 98% in [7], 95.9% in experiment [8], 97% in experiment [9] and 106% in experiment [10].

Take `O=P(O)(Nc1ccccc1)Nc1ccccc1`: the growth in [1] is 119%; in experiment [2] it was 94.3%; in [3] it was 81.9%; in experiment [4], 95.3%; in [5], 99.3%; in experiment [6], 91.5%. The growth was 94.4% in experiment [7], 91.8% in experiment [8], 92.7% in [9] and 148% in experiment [10].

Take `O=C(CBr)OCCOC(=O)CBr`: the growth in [1] is 72.4%; in [2], 92.5%; in experiment [3] it was 91.2%; in experiment [4], 104%; in experiment [5] it was 87.4%; in experiment [6], 84.1%. Also, the growth in experiment [7] was 99.3%; in experiment [8], 81.4%; in experiment [9], 37.1%; in experiment [10] it was 79.5%.

As to `O=NN(c1ccccc1)c1ccccc1`, the growth is 103% in experiment [1]; 119% in experiment [2]; 101% in experiment [3]; 106% in experiment [4]; 99.2% in [5]; 98% in [6]. In addition, the growth was 98.6% in experiment [7], 95.4% in experiment [8], 100% in experiment [9] and 114% in experiment [10].

Regarding `CCCCCCCCCCCCCCCCCCn1cc[n+](C)c1`, the growth in [1] was 3.3% (active) and -54.8% (active); in [2], -42.1% (active) and -36.8% (active); in experiment [3], -74.4% (active) and -55.1% (active); in experiment [4], -47.5% (active) and -68% (active); in experiment [5], -0.673% (active) and -63.9% (active); in [6] it was -7.74% (active) and -8.63% (active). Moreover, the growth is -81.1% (active) and -74.1% (active) in [7]; -70.9% (active) and -82.1% (active) in experiment [8]; 0.132% (active) and -52.2% (active) in experiment [9]; -49.4% (active) and -52.8% (active) in experiment [10].

As to `CC/C(=C(\c1ccc(OCCN2CCOCC2)cc1)c1ccc(OC(=O)Cc2ccccc2)cc1)c1ccc(Cl)cc1`, the growth in experiment [1] is 112%; in [2], 95.1%; in [3] it was 114%; in experiment [4], 99.6%; in experiment [5] it was 103%; in experiment [6], 95.3%. Also, the growth in [7] is 107%; in experiment [8], 99.7%; in experiment [9], 99%; in [10], 101%.

In the case of `CN1[C@@H](CC(=O)c2ccccc2)CCC[C@H]1CC(=O)c1ccccc1`, the growth is 97.1% in [1]; 108% in [2]; 90.6% in [3]; 98.4% in [4]; 103% in [5]; 93% in [6]. The growth is 102% in [7], 97.7% in experiment [8], 93.8% in experiment [9] and 103% in experiment [10].

As to `CCN1C(=O)CC(=O)N(CC)C1=S`, the growth was 96.4% in experiment [1]; 92.1% in experiment [2]; 72.4% in [3]; 101% in experiment [4]; 105% in [5]; 100% in experiment [6]. Besides, the growth in experiment [7] was 96.8%; in experiment [8] it was 95.5%; in [9] it was 100%; in experiment [10] it was 105%.

With `CCCCOCCOP(=O)(OCCOCCCC)OCCOCCCC`, the growth in experiment [1] is 101%; in experiment [2] it was 104%; in [3], 103%; in [4], 98%; in experiment [5] it was 106%; in experiment [6], 103%. Moreover, the growth in experiment [7] is 99.1%; in [8], 93.7%; in experiment [9] it was 91.7%; in [10], 117%.

For `C=C1C(=O)OC2CC3(C)OC3C3OC3C3=CC(OC3=O)C12` (stereo not given), the growth in experiment [1] was 46.4% and 36%; in experiment [2], 98.2% and 79.6%; in experiment [3], 87.7% and 90.1%; in experiment [4], 104% and 103%; in experiment [5], 103% and 104%; in experiment [6], 106% and 92.2%. Further, the growth was 109% and 95% in [7]; 99.3% and 82.7% in [8]; 93.1% and 92% in experiment [9]; 52.6% and 73.8% in experiment [10].

Take `CNC(=O)CCl`: the growth is 101% in experiment [1]; 102% in experiment [2]; 96% in experiment [3]; 104% in experiment [4]; 94.7% in [5]; 94.6% in experiment [6]. Moreover, the growth is 96.4% in experiment [7], 96.1% in experiment [8], 100% in experiment [9] and 107% in experiment [10].

For `CC[C@H](C)[C@H](NC(=O)[C@H]1CCCCN1C)C(=O)N(C)[C@H](CCc1nc(C(=O)N[C@@H](Cc2ccccc2)C[C@H](C)C(=O)O)cs1)C(C)C`, the growth in experiment [1] is 27.3%; in experiment [2], -3.57% (active); in experiment [3], 28.3%; in experiment [4], 39.5%; in experiment [5], 7.98% (active); in [6], 29.1%. The growth in experiment [7] is 5.59% (active); in experiment [8], 52.2%; in experiment [9], 15.2%; in experiment [10], 59.4%.

As to `Cc1cc(N(CCCl)CCCl)ccc1/C=N\NC(=O)c1cccnc1`, the growth is 93% and 85.1% in experiment [1]; 90.9% and 101% in experiment [2]; 71.5% and 86.4% in experiment [3]; 94.1% and 105% in [4]; 82.9% and 93.2% in [5]; 84.3% and 77.6% in [6]. Further, the growth in experiment [7] is 88.8% and 79.1%; in [8], 45% and 60.5%; in experiment [9] it was 69.4%; in [10], 108% and 97.8%.

Turning to `Cc1cc(Br)c([N+](=O)[O-])cc1[N+](=O)[O-]`, the growth in experiment [1] was 76.1%; in experiment [2], 103%; in experiment [3], 108%; in experiment [4], 103%; in [5], 103%; in experiment [6], 91.4%. For the same compound, the growth in experiment [7] was 100%; in experiment [8] it was 102%; in experiment [9] it was 19.7%; in experiment [10] it was 116%.

Consider `C[C@]12CC[C@H]3[C@@H](C[C@@H]4SC(Nc5ccccc5)=N[C@@]45C/C(=N/O)CC[C@]35C)[C@@H]1CCC2=O`, for which the growth was 44.3% in experiment [1]; 32.1% in experiment [2]; 76% in experiment [3]; 60.3% in experiment [4]; 37.5% in experiment [5]; 60.5% in [6]. Further, the growth in experiment [7] was 84.5%; in experiment [8], 86%; in experiment [9] it was -4.53% (active); in experiment [10] it was 73.3%.

In the case of `C[C@]12CC[C@@H](OC(=O)N(CCCl)N=O)C[C@@H]1CC[C@@H]1[C@@H]2CC[C@]2(C)C(=O)CC[C@@H]12`, the growth is 72.8% in experiment [1]; 57.9% in [2]; 63.4% in [3]; 37.5% in experiment [4]; 34.5% in experiment [5]; 45.6% in experiment [6]. For the same compound, the growth was 56.8% in [7], 30.4% in [8], 46.4% in [9] and 99.4% in experiment [10].

Take `Oc1ccc(O)c(Cl)c1`: the growth in experiment [1] is 96.4% and 110%; in experiment [2], 103% and 107%; in [3], 72.2% and 85.8%; in [4], 111%; in experiment [5], 94.6% and 101%; in experiment [6], 84.3% and 94.2%. The growth in [7] is 91.3% and 95.2%; in experiment [8], 93.9% and 101%; in [9], 94.4% and 93.9%; in experiment [10], 115% and 122%.

On to `CN1CCN(c2ccc(Cl)cc2)CC1`, for which the growth in [1] is 20.1%; in experiment [2], 26.4%; in [3], 111%; in [4], 93.9%; in [5] it was 70.1%; in experiment [6], 107%. Further, the growth in experiment [7] was 101%; in [8] it was 86.4%; in [9], 70.5%; in experiment [10], 99.1%.

Turning to `CCC1(CCSC#N)C(=O)NC(=O)NC1=O`, the growth in [1] is 99.6%; in [2], 100%; in experiment [3], 97.1%; in experiment [4], 101%; in experiment [5] it was 93.9%; in [6] it was 92.5%. The growth in [7] was 100%; in experiment [8], 104%; in experiment [9], 101%; in experiment [10], 110%.

As for `CCN1C(=O)NC(=O)C(C)(N2C(=O)c3c(F)c(F)c(F)c(F)c3C2=O)C1=O` (stereo not given), the growth in experiment [1] is 5.26% (active); in [2], 6.44% (active); in experiment [3] it was 64.6%; in experiment [4], 49.3%; in experiment [5] it was -25.4% (active); in [6], 12.3%. Moreover, the growth was 54.1% in experiment [7], 10.4% in experiment [8], -13.9% (active) in experiment [9] and -45.5% (active) in experiment [10].

In the case of `CCC1CCC(=O)O1` (stereo not given), the growth in experiment [1] was 98.1% and 105%; in [2], 107% and 110%; in [3], 86% and 96.4%; in experiment [4], 115% and 113%; in experiment [5], 97% and 108%; in experiment [6] it was 97.8% and 105%. Also, the growth in experiment [7] is 103% and 104%; in experiment [8], 114%; in [9], 97.5% and 103%; in experiment [10] it was 104% and 115%.
